# Source: article PMC7862700, “An all-to-all approach to the identification of sequence-specific readers for epigenetic DNA modifications on cytosine”
# Tests used:
# Assay in all cases: DAPPL (digital affinity profiling via proximity ligation, sequencing); 10 mM Tris-HCl pH 7.5, 50 mM NaCl, 1 mM DTT, 4% glycerol, room temperature, 30 min; GST-TFs on glutathione beads, 16-mer random dsDNA library, 0.1% formaldehyde crosslink after washing; high values mean tight binding
# FLI1 = biological target: T1, FLI1 (Homo sapiens, UniProt Q01543 1-452); details: protein: recombinant; tags: N-terminal GST; dsDNA, one strand shown
# T1 sequence: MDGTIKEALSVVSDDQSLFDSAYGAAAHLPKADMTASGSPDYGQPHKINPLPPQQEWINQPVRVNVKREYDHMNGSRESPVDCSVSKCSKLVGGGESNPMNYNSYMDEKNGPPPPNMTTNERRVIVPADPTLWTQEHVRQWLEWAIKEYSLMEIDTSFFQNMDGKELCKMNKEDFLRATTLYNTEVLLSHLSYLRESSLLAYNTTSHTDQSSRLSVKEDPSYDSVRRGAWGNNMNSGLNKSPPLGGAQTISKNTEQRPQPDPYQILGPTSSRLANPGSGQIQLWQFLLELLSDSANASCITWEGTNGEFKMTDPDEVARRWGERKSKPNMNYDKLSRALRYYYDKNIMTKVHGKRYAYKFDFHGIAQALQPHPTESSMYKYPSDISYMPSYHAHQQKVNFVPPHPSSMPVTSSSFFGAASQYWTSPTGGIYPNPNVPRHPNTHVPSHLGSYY
# Method in brief: (§1)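 In yeast, human transcription factors were expressed with a GST fusion, then pulled down on glutathione beads and given DNA barcodes. Pooled with a tag-only sample, they were exposed to 200 nmole of a 16-mer random double-stranded DNA library (Tris/NaCl/DTT/glycerol buffer, room temperature, 30 min), washed, crosslinked with 0.1% formaldehyde, proximity-ligated using BsaI/T4 ligase for 1 h at 37 °C, PCR-amplified and read on an Illumina NextSeq500. Each hexamer's frequency of reads for a factor, divided by the matching frequency for the tag-only sample, gives the binding signal.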
# ELK1 = biological target: T2, ELK1 (Homo sapiens, UniProt P19419 1-428); details: protein: recombinant; tags: N-terminal GST; dsDNA, one strand shown
# T2 sequence: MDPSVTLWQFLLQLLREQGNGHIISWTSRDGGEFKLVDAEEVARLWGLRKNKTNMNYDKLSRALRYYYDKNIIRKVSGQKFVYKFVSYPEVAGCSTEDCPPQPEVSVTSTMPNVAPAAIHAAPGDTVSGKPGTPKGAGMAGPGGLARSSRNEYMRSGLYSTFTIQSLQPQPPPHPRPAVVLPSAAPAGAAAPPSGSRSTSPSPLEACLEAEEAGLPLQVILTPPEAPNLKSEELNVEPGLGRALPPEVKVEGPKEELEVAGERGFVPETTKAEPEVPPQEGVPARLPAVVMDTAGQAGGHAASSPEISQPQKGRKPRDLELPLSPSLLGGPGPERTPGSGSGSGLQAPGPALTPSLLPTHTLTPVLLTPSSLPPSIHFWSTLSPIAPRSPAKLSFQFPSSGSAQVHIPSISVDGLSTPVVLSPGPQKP
# Method in brief: as §1
# GABPA = biological target: T3, GABPA (Homo sapiens, UniProt Q06546 1-454); details: protein: recombinant; tags: N-terminal GST; dsDNA, one strand shown
# T3 sequence: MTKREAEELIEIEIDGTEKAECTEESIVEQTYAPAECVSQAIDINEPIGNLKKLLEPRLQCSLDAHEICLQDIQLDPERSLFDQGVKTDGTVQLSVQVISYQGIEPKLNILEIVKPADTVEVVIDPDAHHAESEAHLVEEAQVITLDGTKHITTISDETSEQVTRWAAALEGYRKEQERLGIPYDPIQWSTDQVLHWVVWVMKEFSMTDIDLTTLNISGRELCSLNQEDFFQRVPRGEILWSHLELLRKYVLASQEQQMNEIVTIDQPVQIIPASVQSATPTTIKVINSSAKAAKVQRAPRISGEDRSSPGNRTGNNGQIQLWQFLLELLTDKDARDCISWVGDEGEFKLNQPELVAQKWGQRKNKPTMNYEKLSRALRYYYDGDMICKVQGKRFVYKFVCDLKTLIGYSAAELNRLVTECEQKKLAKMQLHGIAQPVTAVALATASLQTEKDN
# Method in brief: as §1
# ERG = biological target: T4, ERG (Homo sapiens, UniProt P11308 1-479); details: protein: recombinant; tags: N-terminal GST; dsDNA, one strand shown
# T4 sequence: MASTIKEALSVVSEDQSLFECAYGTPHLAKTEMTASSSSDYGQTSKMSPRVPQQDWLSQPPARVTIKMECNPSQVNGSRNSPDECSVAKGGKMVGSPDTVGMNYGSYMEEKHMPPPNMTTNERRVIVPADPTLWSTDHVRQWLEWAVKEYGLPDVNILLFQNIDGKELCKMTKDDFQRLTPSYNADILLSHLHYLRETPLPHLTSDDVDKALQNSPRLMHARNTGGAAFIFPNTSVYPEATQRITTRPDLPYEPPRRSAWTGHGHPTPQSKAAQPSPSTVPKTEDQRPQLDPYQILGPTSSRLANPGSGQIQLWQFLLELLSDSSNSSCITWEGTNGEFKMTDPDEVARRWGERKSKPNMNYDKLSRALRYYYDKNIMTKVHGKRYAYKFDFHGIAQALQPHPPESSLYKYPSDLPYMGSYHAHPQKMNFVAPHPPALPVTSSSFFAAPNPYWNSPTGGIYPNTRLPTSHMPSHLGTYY
# Method in brief: as §1
# ELF1 = ELF1 (Homo sapiens, UniProt P32519 1-619); details: protein: recombinant; tags: N-terminal GST; dsDNA, one strand shown
# Method in brief: as §1
# EHF = biological target: T5, EHF (Homo sapiens, UniProt Q9NZC4 1-300); details: protein: recombinant; tags: N-terminal GST; dsDNA, one strand shown
# T5 sequence: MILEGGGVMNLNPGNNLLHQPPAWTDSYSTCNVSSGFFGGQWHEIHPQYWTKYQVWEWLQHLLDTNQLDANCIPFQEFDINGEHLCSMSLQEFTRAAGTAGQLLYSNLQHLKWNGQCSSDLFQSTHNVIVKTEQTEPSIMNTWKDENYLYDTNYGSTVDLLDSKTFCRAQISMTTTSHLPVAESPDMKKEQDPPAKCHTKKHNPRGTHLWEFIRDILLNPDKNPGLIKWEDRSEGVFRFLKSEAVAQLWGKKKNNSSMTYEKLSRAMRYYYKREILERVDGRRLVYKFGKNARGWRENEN
# Method in brief: as §1
# SPI1 = SPI1 (Homo sapiens, UniProt P17947 1-270); details: protein: recombinant; tags: N-terminal GST; dsDNA, one strand shown
# Method in brief: as §1
# SPIB = SPIB (Homo sapiens, UniProt Q01892 1-262); details: protein: recombinant; tags: N-terminal GST; dsDNA, one strand shown
# Method in brief: as §1
# ELK3 = biological target: T6, ELK3 (Homo sapiens, UniProt P41970 1-407); details: protein: recombinant; tags: N-terminal GST; dsDNA, one strand shown
# T6 sequence: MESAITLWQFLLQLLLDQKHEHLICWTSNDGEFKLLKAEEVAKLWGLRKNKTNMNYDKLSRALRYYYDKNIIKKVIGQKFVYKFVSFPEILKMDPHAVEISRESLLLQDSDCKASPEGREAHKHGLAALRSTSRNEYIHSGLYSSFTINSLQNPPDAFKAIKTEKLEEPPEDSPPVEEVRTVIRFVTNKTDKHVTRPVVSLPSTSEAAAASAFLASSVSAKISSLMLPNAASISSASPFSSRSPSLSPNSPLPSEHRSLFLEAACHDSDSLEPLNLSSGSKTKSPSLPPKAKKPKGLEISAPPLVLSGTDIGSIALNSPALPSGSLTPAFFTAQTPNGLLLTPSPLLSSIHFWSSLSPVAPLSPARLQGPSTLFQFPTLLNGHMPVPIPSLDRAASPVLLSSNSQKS
# Method in brief: as §1
# FEV = biological target: T7, FEV (Homo sapiens, UniProt Q99581 1-238); details: protein: recombinant; tags: N-terminal GST; dsDNA, one strand shown
# T7 sequence: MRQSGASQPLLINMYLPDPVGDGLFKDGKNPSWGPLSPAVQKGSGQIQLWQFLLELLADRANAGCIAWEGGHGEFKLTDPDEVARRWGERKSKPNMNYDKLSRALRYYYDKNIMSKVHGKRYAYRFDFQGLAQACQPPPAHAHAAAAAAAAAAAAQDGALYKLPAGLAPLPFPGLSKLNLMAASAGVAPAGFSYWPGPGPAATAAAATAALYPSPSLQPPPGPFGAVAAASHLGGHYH
# Method in brief: as §1
# ETV5 = ETV5 (Homo sapiens, UniProt P41161 1-510); details: protein: recombinant; tags: N-terminal GST; dsDNA, one strand shown
# Method in brief: as §1
# HSF1 = HSF1 (Homo sapiens, UniProt Q00613 1-529); details: protein: recombinant; tags: N-terminal GST; chain copies: 3; dsDNA, one strand shown
# Method in brief: as §1
# SPIC = biological target: T8, SPIC (Homo sapiens, UniProt Q8N5J4 1-248); details: protein: recombinant; tags: N-terminal GST; dsDNA, one strand shown
# T8 sequence: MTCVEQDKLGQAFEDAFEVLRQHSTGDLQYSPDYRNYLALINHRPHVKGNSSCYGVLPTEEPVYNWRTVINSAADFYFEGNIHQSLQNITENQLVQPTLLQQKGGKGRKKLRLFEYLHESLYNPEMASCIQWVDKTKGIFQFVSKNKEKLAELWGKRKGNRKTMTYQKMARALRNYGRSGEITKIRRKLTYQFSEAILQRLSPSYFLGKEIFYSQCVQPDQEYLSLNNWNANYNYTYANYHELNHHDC
# Method in brief: as §1
# ELF4 = ELF4 (Homo sapiens, UniProt Q99607 1-663); details: protein: recombinant; tags: N-terminal GST; dsDNA, one strand shown
# Method in brief: as §1
# ELK4 = biological target: T9, ELK4 (Homo sapiens, UniProt P28324-2 1-405); details: protein: recombinant; tags: N-terminal GST; dsDNA, one strand shown
# T9 sequence: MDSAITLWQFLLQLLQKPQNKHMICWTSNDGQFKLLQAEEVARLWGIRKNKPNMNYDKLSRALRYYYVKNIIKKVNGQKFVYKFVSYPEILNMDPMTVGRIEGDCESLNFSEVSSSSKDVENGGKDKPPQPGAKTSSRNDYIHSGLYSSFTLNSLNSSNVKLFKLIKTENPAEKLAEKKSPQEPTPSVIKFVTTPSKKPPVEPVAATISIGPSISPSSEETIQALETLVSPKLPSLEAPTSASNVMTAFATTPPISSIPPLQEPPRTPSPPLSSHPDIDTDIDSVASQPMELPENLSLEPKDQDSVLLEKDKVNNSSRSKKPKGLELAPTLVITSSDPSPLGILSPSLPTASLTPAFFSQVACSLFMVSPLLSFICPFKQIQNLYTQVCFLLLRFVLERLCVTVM
# Method in brief: as §1
# ETV2 = biological target: T10, ETV2 (Homo sapiens, UniProt O00321 1-342); details: protein: recombinant; tags: N-terminal GST; dsDNA, one strand shown
# T10 sequence: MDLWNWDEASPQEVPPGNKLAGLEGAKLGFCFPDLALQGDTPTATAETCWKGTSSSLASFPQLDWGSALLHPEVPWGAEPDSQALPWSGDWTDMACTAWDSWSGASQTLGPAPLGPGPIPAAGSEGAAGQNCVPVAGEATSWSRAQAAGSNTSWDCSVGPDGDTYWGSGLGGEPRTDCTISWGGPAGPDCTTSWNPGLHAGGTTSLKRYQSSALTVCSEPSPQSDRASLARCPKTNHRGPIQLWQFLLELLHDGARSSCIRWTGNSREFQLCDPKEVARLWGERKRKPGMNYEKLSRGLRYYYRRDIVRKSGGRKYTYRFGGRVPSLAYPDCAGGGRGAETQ
# Method in brief: as §1
# ELF3 = biological target: T11, ELF3 (Homo sapiens, UniProt P78545 1-371); details: protein: recombinant; tags: N-terminal GST; dsDNA, one strand shown
# T11 sequence: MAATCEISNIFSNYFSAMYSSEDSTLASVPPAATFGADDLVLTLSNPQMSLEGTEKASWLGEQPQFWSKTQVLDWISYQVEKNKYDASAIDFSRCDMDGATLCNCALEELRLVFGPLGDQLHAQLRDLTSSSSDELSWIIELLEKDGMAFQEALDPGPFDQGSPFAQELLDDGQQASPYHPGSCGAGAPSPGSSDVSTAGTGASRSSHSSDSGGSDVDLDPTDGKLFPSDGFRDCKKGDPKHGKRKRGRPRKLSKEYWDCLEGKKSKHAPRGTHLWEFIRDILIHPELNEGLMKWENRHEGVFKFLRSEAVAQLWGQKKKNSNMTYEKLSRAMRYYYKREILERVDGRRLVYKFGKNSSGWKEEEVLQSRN
# Method in brief: as §1
# CRX = CRX (Homo sapiens, UniProt O43186 1-299); details: protein: recombinant; tags: N-terminal GST; dsDNA, one strand shown
# Method in brief: as §1
# ETV1 = ETV1 (Homo sapiens, UniProt P50549 1-477); details: protein: recombinant; tags: N-terminal GST; dsDNA, one strand shown
# Method in brief: as §1
# Sequence of ETV5 (P41161 whole entry): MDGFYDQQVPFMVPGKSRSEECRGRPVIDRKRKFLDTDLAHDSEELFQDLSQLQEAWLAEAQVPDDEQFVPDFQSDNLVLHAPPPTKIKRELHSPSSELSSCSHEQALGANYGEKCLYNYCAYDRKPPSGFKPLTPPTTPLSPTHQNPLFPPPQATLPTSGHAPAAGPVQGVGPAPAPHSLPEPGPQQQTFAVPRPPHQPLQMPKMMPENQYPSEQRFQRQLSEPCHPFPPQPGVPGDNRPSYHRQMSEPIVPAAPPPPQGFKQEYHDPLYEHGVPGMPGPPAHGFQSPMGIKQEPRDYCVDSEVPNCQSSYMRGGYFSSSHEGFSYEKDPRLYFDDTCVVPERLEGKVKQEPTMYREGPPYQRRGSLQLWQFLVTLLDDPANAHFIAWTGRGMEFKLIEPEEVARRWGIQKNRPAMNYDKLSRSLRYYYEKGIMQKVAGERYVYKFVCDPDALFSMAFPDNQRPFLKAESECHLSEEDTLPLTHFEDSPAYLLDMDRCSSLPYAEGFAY
# Sequence of SPIB (Q01892 whole entry): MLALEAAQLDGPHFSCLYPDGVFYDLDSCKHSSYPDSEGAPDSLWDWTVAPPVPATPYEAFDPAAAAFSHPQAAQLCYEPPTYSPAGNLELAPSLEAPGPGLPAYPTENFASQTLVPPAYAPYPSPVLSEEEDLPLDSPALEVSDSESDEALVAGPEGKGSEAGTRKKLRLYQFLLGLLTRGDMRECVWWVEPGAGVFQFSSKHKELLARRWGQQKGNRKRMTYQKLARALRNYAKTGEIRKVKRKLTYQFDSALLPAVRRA
# Sequence of ELF1 (P32519 whole entry): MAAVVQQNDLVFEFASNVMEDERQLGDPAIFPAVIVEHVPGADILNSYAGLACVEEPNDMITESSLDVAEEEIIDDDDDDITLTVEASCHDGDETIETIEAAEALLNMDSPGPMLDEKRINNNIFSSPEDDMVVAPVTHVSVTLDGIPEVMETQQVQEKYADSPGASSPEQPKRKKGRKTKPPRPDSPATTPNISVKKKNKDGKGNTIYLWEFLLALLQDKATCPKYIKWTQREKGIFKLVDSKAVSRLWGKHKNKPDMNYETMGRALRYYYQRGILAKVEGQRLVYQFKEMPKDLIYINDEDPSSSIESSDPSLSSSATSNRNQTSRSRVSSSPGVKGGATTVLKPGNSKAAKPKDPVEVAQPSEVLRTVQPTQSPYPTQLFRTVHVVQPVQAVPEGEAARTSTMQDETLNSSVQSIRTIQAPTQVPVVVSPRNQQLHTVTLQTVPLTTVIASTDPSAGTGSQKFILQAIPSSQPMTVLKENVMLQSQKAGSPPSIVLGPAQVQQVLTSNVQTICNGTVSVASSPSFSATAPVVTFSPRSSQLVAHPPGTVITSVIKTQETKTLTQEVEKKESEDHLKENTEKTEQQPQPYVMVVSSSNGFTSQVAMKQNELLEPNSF
# Sequence of ETV1 (P50549 whole entry): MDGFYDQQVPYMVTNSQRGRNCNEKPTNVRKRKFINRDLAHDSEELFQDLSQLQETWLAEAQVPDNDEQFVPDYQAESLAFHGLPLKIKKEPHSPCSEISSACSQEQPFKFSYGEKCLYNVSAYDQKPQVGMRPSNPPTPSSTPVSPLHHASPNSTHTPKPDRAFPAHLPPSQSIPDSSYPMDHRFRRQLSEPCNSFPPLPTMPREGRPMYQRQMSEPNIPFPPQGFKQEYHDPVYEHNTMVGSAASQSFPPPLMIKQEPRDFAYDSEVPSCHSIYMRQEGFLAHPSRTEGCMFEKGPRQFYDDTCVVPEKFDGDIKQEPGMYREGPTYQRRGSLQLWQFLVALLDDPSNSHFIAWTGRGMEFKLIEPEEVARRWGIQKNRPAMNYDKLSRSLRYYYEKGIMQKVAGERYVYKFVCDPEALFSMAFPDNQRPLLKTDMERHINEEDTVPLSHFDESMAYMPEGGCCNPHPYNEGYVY
# Sequence of HSF1 (Q00613 whole entry): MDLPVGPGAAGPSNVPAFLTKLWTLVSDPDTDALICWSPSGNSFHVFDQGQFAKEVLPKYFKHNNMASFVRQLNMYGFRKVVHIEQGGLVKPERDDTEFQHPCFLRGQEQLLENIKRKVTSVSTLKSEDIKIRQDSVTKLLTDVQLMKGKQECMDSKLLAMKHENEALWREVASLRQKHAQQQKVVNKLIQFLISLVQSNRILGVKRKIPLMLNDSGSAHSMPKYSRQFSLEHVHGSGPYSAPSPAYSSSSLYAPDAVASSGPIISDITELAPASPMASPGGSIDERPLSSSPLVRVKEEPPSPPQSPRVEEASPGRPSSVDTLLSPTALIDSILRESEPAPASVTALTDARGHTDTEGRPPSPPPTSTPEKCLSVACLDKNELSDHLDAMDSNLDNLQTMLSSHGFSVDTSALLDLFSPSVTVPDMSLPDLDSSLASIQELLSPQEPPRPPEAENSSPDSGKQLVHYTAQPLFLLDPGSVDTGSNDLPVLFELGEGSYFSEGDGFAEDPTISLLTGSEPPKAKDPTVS
# Sequence of ELF4 (Q99607 whole entry): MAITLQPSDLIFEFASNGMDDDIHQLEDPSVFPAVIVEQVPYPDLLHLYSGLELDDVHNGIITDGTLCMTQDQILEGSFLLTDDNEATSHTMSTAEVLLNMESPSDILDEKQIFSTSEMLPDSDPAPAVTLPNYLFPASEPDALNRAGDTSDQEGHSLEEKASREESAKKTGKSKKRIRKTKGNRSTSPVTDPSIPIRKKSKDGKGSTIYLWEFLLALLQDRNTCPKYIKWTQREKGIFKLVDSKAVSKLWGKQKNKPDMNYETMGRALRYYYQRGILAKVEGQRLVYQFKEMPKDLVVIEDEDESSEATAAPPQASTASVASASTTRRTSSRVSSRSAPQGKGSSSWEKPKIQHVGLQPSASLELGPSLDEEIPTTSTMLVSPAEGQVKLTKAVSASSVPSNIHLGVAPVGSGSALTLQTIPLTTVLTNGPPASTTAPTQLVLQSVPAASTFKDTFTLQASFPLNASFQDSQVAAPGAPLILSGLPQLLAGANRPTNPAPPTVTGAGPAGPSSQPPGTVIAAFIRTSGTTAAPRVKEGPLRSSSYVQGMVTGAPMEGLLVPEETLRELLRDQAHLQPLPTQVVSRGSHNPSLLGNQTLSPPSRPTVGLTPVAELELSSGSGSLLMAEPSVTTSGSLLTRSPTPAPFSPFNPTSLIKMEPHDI
# Sequence of CRX (O43186 whole entry): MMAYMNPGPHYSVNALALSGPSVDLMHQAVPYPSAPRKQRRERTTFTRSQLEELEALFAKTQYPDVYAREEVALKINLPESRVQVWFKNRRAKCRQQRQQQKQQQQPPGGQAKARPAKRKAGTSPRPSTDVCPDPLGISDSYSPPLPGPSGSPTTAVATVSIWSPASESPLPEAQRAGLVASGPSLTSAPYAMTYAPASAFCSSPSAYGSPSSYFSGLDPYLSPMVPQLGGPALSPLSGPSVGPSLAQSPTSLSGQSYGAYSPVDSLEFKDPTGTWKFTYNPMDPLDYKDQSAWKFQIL
sequence,measurement,setting,value
GATTCT,binding signal,FLI1,"1.28 fold enrichment (6-mer frequency, TF over GST control)"
same,binding signal,ELK1,"1.22 fold enrichment (6-mer frequency, TF over GST control)"
same,binding signal,GABPA,"1.29 fold enrichment (6-mer frequency, TF over GST control)"
same,binding signal,ERG,"1.21 fold enrichment (6-mer frequency, TF over GST control)"
same,binding signal,ELF1,"1.26 fold enrichment (6-mer frequency, TF over GST control)"
same,binding signal,EHF,"1.26 fold enrichment (6-mer frequency, TF over GST control)"
same,binding signal,SPI1,"1.3 fold enrichment (6-mer frequency, TF over GST control)"
same,binding signal,SPIB,"1.27 fold enrichment (6-mer frequency, TF over GST control)"
same,binding signal,ELK3,"1.33 fold enrichment (6-mer frequency, TF over GST control)"
same,binding signal,FEV,"1.13 fold enrichment (6-mer frequency, TF over GST control)"
same,binding signal,ETV5,"1.18 fold enrichment (6-mer frequency, TF over GST control)"
same,binding signal,HSF1,"2.08 fold enrichment (6-mer frequency, TF over GST control)"
same,binding signal,SPIC,"1.11 fold enrichment (6-mer frequency, TF over GST control)"
same,binding signal,ELF4,"1.19 fold enrichment (6-mer frequency, TF over GST control)"
same,binding signal,ELK4,"1.36 fold enrichment (6-mer frequency, TF over GST control)"
same,binding signal,ETV2,"1.15 fold enrichment (6-mer frequency, TF over GST control)"
same,binding signal,ELF3,"1.05 fold enrichment (6-mer frequency, TF over GST control)"
same,binding signal,CRX,"1.58 fold enrichment (6-mer frequency, TF over GST control)"
same,binding signal,ETV1,"1.25 fold enrichment (6-mer frequency, TF over GST control)"
